Test results as given in PubChem BioAssay AID758 (NMMLSC, 2007).
The campaign covered roughly 190,000 compounds. About 110 (0.058%) were called active. Inconclusive results (about 2%) are left out.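 Rule for the calls: active = fluorescent GTP binding to Rab7 beads changed by at least 20 points from the 100% baseline, either direction, mostly lower; inconclusive = compound itself probably fluorescent, or too few beads counted; inactive = the rest.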 What follows is part of a selection rich in actives, with near analogues and random picks from the rest.

Test system: Rab7 GTPase wild type (dog), Bodipy-FL-GTP binding
Test: wildtype dog Rab7 nucleotide binding alteration – biochemical, multiplex bead flow cytometry, primary screen (AID 758);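 note: median green fluorescence of bound Bodipy-FL-GTP per Rab7 bead population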
Settings: GST-Rab7 beads, fluorescent GTP binding, at 10 µM, actives lie on both sides

SMILES | GTP binding activity (percent of control)
CCCC(C)n1[nH]c(=O)c2c1NC(=O)CSC2c1ccc(OC)c(OC)c1 (stereo not given) | 100% (inactive)
CN(C)CCCN=Cc1c(O)n(Cc2ccco2)c(=O)[nH]c1=O | 104% (inactive)
CCOc1ccc(C2SCC(=O)Nc3c2c(C)nn3C2CCOC(C)(C)C2)cc1 (stereo not given) | 79% (active)
O=C(Cc1ccccc1)N1CCN(C2CCCCCC2)CC1 | 98% (inactive)
COP(=O)(OC)C(NC(=O)c1ccc(C)cc1)C(Cl)(Cl)Cl (stereo not given) | 99% (inactive)
